FBPA coupling cs = counter-screen for Giardia aldolase inhibitors: coupling enzyme system; activity change, negative = inhibition, % at 58.2 µM, hits read low; AID 2472; coupling enzyme system counterscreen, AmpLite Red fluorescence; actives 0.67% (n = 290,000); in the data active = activity change below about -30%
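Counterscreen lacking aldolase: glyceraldehyde-3-phosphate coupling-enzyme reagent preincubated 10 min at RT with compound (at 57.5 uM final), then substrate/coupling system with AmpLite Red added; fluorescence read at 525/598 nm after 20 min RT.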
Tau fluor cs = counter-screen for tau fibril formation inhibitors; tau K18 P301L Alexa594 fluorescence, heparin fibrillization; Potency, µM (doses to about 57.7 µM), for the others: top-dose activity change, negative = decrease; actives 0.93% (n = 280,000); also: potency is read from the fitted curve at half-maximal effect; nearly all actives have a fitted effect of over 55% in size
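Human K18 P301L tau (15 uM unlabeled plus 0.24 uM Alexa 594-labeled, final) in 100 mM sodium acetate pH 7 was mixed with compound and 20 uM heparin and incubated 6 hr at 37 C.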
Tau fibril FP = tau fibrillization inhibition (FP); P10636; K18 P301L tau heparin fibrillization, Alexa594 FP, 6 h; Potency, µM (top dose mostly 57.7 µM), for inactives: top-dose activity, negative = inhibition, most hits filed as inhibitors; actives 0.39% (n = 280,000); AID 1468; also: potency is read from the fitted curve at half-maximal effect; nearly all actives have a fitted effect of over 55% in size
Target sequence (P10636 561-689 P618L limits assumed): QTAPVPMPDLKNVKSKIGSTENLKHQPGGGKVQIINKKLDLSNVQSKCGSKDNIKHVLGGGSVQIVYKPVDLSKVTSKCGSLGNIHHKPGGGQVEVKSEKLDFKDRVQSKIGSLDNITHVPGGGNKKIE
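Heparin (20 uM) drove fibril formation of recombinant tau K18 P301L, 15 uM unlabeled with 0.24 uM Alexa 594 label, for 6 hr at 37 C in 100 mM sodium acetate pH 7. Fluorescence polarization (555/632 nm) read 1 hr after 30 uM ThT.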
USP1 inh = USP1/UAF1 (human) deubiquitinase inhibition | O94782 | recombinant USP1/UAF1, Ub-Rhodamine cleavage fluorescence | Potency, µM (top dose mostly 57.1 µM), inactives show at the highest dose activity change, negative = inhibition, most hits filed as inhibitors | actives 0.23% (n = 390,000) | AID 743255; also: potency is read from the fitted curve at half-maximal effect; nearly all actives have a fitted effect of over 60% in size
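USP1/UAF1 complex at 1 nM was preincubated with compound for 15 min at room temperature, then Ub-Rho substrate (150nM final) was added. Fluorescence (480/540 nm) was read kinetically, 6 reads every 60 seconds.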
Tau ThT inhib = inhibitors of human tau fibril formation, thioflavin T binding | P10636 | recombinant tau K18 P301L, heparin-induced fibrillization, ThT fluorescence | Potency, µM (highest dose often 57.4 µM), for inactives: at the highest dose activity, negative = inhibition, usual class: inhibitors | actives 2.1% (n = 270,000) | AID 1460; also: potency is read from the fitted curve at half-maximal effect; nearly all actives have a fitted effect of over 55% in size
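Using a mix of unlabeled (15 uM) and Alexa 594-labeled (0.24 uM) tau K18 P301L, heparin-triggered fibrillization over 6 hr at 37 C was scored by ThT fluorescence.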
The depositor's hits bear a star; ! = not confirmed by another sample; [ ] = remark or other dose. Only some compounds are listed: those with a hit (about 2.3% of all), similar ones and a draw of the others. Unless noted, calls follow the shape of the dose curve; as a rule, active = well fitted curve in the direction sought with a large enough effect; inconclusive = small, poorly fitted or top-dose-only effect, or another doubt; inactive = no such curve, though single readings can be large; an effect the other way counts as inactive or inconclusive. % is scaled to controls: 0 for no effect and ±100 for the full control effect.

How did COc1ccc(CCNC(=O)c2ccc(Cn3c(=O)c4ccccc4n(Cc4cccc(C)c4)c3=O)cc2)cc1OC do in these assays?
Tau fluor cs: -33%; Tau fibril FP: -12%; USP1 inh: -21%; Tau ThT inhib: -20%

How did Cc1ccc(C)c(N2CCN(C(=O)C(C)n3nc(C)c4sc5ccccc5c4c3=O)CC2)c1 (centres undefined) do in these assays?
Tau fluor cs: -3%; Tau fibril FP: -3%; USP1 inh: 8%; Tau ThT inhib: 0%

How did COc1cccc([C@H]2Oc3ccc(OC)cc3/C(=N\OC[C@@H](O)[C@@H]3O[C@@H]4OC(C)(C)O[C@@H]4[C@H]3O)[C@@H]2O)c1 do in these assays?
FBPA coupling cs: 2; Tau fluor cs: -11%[11.6 µM]; Tau fibril FP: 0%[11.6 µM]; Tau ThT inhib: -15%[11.5 µM]

How did Cc1ccc(NC(=O)CCC(=O)c2cccs2)cc1F do in these assays?
FBPA coupling cs: -2; USP1 inh: -5%

Results for COc1cc(NC(=O)Nc2cccc(Cl)c2)c(OC)cc1NC(=O)CN1CCCCC1 ?
FBPA coupling cs: -5; Tau fluor cs: 8.9µM*[quencher]; Tau fibril FP: inconclusive; USP1 inh: -16%; Tau ThT inhib: inconclusive

Results for Cc1ccccc1-c1nc2c(c(SCc3cccc(Cl)c3)n1)Cc1c(CO)cnc(C)c1O2 ?
Tau fluor cs: 0%; Tau fibril FP: 10%; USP1 inh: -15%; Tau ThT inhib: 1%

How did CCOC(=O)C1=C(c2ccccc2)N=c2s/c(=C\c3cccc(O)c3)c(=O)n2C1c1cccs1 (centres undefined) do in these assays?
FBPA coupling cs: 0; Tau fluor cs: inconclusive; Tau fibril FP: 13µM*; USP1 inh: inconclusive; Tau ThT inhib: inconclusive

How did Cc1ccc(Cn2c(C(C)Nc3nc(-c4ccc(Cl)c([N+](=O)[O-])c4)cs3)nc3cc(C(F)(F)F)ccc32)cc1 (centres undefined) do in these assays?
USP1 inh: -16%

Results for CCOc1ccc(CN2C(=O)c3ccccc3C2C(=O)NCCc2ccc(OC)c(OC)c2)cc1 (centres undefined) ?
Tau fluor cs: -5%; Tau fibril FP: -1%; USP1 inh: -7%; Tau ThT inhib: -3%

What do the screens show for `c1ccc2c(-c3csc(-c4ccncc4)n3)c[nH]c2c1`?
FBPA coupling cs: -3; Tau fluor cs: 13µM*[quencher]; Tau fibril FP: -6%; USP1 inh: -26%; Tau ThT inhib: 3.2µM*

How did CC(C)C(=O)N1CCN(c2ccc(NC(=O)c3ccc([N+](=O)[O-])o3)cc2)CC1 do in these assays?
FBPA coupling cs: -6; Tau fluor cs: inconclusive; Tau fibril FP: -6%; USP1 inh: -15%; Tau ThT inhib: 5µM*

How did Oc1ccc(N=Nc2n[nH]c(-c3ccccc3)n2)cc1 do in these assays?
FBPA coupling cs: 0; Tau fluor cs: -27%; Tau fibril FP: -5%; USP1 inh: -16%; Tau ThT inhib: 2.5µM*

What do the screens show for `COc1ccc2c(c1)O[C@@H](c1cccc(C(F)(F)F)c1)[C@H](OC(=O)NCc1ccco1)C2=O`?
FBPA coupling cs: 0; Tau fluor cs: -11%; Tau fibril FP: -4%; Tau ThT inhib: -11%

What do the screens show for `COn1c(C)c(C)c2c3nonc3ccc21`?
FBPA coupling cs: -39*; Tau fluor cs: inconclusive; Tau fibril FP: inconclusive; USP1 inh: inconclusive; Tau ThT inhib: 14µM*

How did Cc1ccc(S(=O)(=O)C(C#N)c2nc3ccccc3nc2N2CCCC2)cc1 (centres undefined) do in these assays?
FBPA coupling cs: -30*; Tau fluor cs: -25%; Tau fibril FP: 0%; USP1 inh: -19%; Tau ThT inhib: inconclusive

What do the screens show for `COC(=O)C(NC(=O)c1ccccc1)C(C)(C)SCc1ccccc1` (centres undefined)?
USP1 inh: -18%

What do the screens show for `N#Cc1cc(O)c(-n2nnc3ccccc32)cc1C#N`?
FBPA coupling cs: 4; Tau fluor cs: -3%; Tau fibril FP: -1%; USP1 inh: -12%; Tau ThT inhib: -9%

How did CCOc1cc(N2CCOCC2)c(OCC)cc1NC(C)C(=O)N1CCN(CC)CC1 (centres undefined) do in these assays?
FBPA coupling cs: -43*; Tau fluor cs: inconclusive; Tau fibril FP: inconclusive; USP1 inh: -22%; Tau ThT inhib: 16µM*

How did Cc1c(-c2cccc(NC(=O)c3ccc(F)c(F)c3)c2)nc2ncccn12 do in these assays?
Tau fluor cs: -10%; Tau fibril FP: -9%; USP1 inh: 14%; Tau ThT inhib: inconclusive

How did O=C(Nc1ccc(Cl)c(Cl)c1)Nc1ccccc1O do in these assays?
FBPA coupling cs: -8; Tau fluor cs: 13µM*[quencher]; Tau fibril FP: -5%; USP1 inh: -23%; Tau ThT inhib: inconclusive

What do the screens show for `COc1ccccc1N=Cc1c(C)[nH]n(-c2ccc(C)cc2C)c1=O`?
FBPA coupling cs: -5; Tau fluor cs: 7%[2.34 µM]; Tau fibril FP: -3%[2.34 µM]; USP1 inh: -18%; Tau ThT inhib: -17%

What do the screens show for `CSCCC(NS(=O)(=O)c1cccs1)C(=O)Nc1ccc(C)c(Cl)c1` (centres undefined)?
Tau fluor cs: inconclusive; Tau fibril FP: inconclusive; USP1 inh: -22%; Tau ThT inhib: -5%

How did COc1ccc(OC)c(/C=c2\sc3nc(-c4cccs4)nn3c2=O)c1 do in these assays?
FBPA coupling cs: 3; Tau fluor cs: -20%; Tau fibril FP: inconclusive; USP1 inh: 32µM*; Tau ThT inhib: inconclusive

Results for CC(=O)N1CCCc2cc(S(=O)(=O)NCc3ccccc3Cl)ccc21 ?
Tau fluor cs: -3%; Tau fibril FP: 0%; USP1 inh: 2%; Tau ThT inhib: 5%

How did CCOc1ccccc1-c1c2cc(O)c(=O)cc-2oc2cc(O)c(O)cc12 do in these assays?
FBPA coupling cs: -62*; Tau fluor cs: 17%; Tau fibril FP: 14µM*; USP1 inh: inconclusive; Tau ThT inhib: inconclusive

What do the screens show for `O=C(CNc1cccc2ccccc12)N/N=C/C=C/c1ccco1`?
FBPA coupling cs: -5; Tau fluor cs: 16µM*[quencher]; Tau fibril FP: 10%; USP1 inh: -21%; Tau ThT inhib: inconclusive

How did Cc1ccc2cccc(Oc3ccc([N+](=O)[O-])cc3[N+](=O)[O-])c2n1 do in these assays?
FBPA coupling cs: -29; Tau fluor cs: -21%; Tau fibril FP: 0%; USP1 inh: -6%; Tau ThT inhib: -10%

How did CCOC(=O)c1c(C)[nH]c(N=Nc2cccc(OC)c2)c1C do in these assays?
FBPA coupling cs: -5; Tau fluor cs: inconclusive; Tau fibril FP: 11%; USP1 inh: -21%; Tau ThT inhib: 5µM*

Results for Cc1cc(Cl)ccc1N=C1N=C(N)c2ccccc21 ?
FBPA coupling cs: 2; Tau fluor cs: -9%; Tau fibril FP: -1%; USP1 inh: -20%; Tau ThT inhib: -16%

Results for O=[N+]([O-])c1cccnc1N1CCC(c2cc(-c3cccc(C(F)(F)F)c3)n[nH]2)CC1 ?
FBPA coupling cs: 0; Tau fluor cs: inconclusive; Tau fibril FP: -9%; USP1 inh: -17%; Tau ThT inhib: 14µM*

Results for Oc1ccc(Br)cc1CNc1cccc2cccnc12 ?
FBPA coupling cs: -19; USP1 inh: inconclusive

Source: PubChem BioAssay
